The whole screen tested about 5,500 compounds, of which about 2,000 (36%) were called active. Not shown: some 18% with an inconclusive outcome. Rule as the data show it: active = normalized growth mostly below about 0.91 (no sharp cut-off); inconclusive = no clear call, values can overlap the other calls; inactive = mostly above about 0.92. This is one part of the list.
Test: chemical genetic growth profiling, strain panel (AID 1159580);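 also: tested at 20 µM; growth read once vehicle control cultures reached saturation at 30 °C; 1 = growth at the plate median or of vehicle wells; lower values mean less growth of the strain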
Details: S. cerevisiae deletion strains, growth OD

Measured: normalized growth

C=CCN1CCC23c4c5ccc(O)c4O[C@H]2C(=O)CC[C@@]3(O)C1C5 (some centres undefined)
inactive: locus YAL013W, strain DEP1, hits give low values 1.01 | locus YAL040C, strain CLN3, hits give low values 1 | locus YCL061C, strain MRC1 (second series), hits give low values 1 | locus YDR363W, strain ESC2, hits give low values 1.01 | locus YER002W, strain NOP16, hits give low values 0.994 | locus YMR263W, strain SAP30, hits give low values 0.998 | locus YMR307W, strain GAS1, hits give low values 0.998 | locus YNL175C, strain NOP13, hits give low values 0.997 | locus YNL197C, strain WHI3, hits give low values 1.01 | locus YNL224C, strain SQS1, hits give low values 1.01 | locus YNL322C, strain KRE1, hits give low values 1.01 | locus YOR083W, strain WHI5 (second series), hits give low values 1 | locus YPL055C, strain LGE1, hits give low values 1.02 | locus YPL241C, strain CIN2, hits give low values 1

Reference: PubChem BioAssay AID1159580 (chemical genetic matrix, 2015)
